The values that follow come from PubChem BioAssay (Tox21).

Structures are written as SMILES. Values without a mark were called inactive. The source made the active and inactive calls. The call rests on the fitted dose curve; in most records, active means well fitted cell-killing curve with a large enough effect in the repeat runs; inconclusive means weak or mixed curves, or effect the other way; inactive means flat fitted curve, though single readings scatter.
On the % scale 0 is the no-effect control and ±100 the full control effect; potency means the concentration at half of the fitted maximal effect.

A short description of the test: qHTS assay to identify small molecule HDAC inhibitors - cell viability counter screen (AID 1259365). Further: nearly all actives have a fitted effect of over 50% in size. The conditions noted are these: HCT-116 viability, CellTiter-Glo ATP luminescence, 2 h; series mostly up to 92.4 µM; activity change, negative = cytotoxicity: at the top concentration. The text has this: U.S. Tox21 Program National Center for Advancing Translational Sciences [NCATS] NIH Chemical Genomics Center [NCGC] U.S. Environmental Protection Agency [EPA] National Institutes of Environmental Health Sciences [NIEHS] National Toxicology Program [NTP] U.S. Food and Drug Administration [FDA] Tox21 Assay Overview: Histone deacetylases (HDACs) are a group of epigenetic enzymes that regulate gene expression by histone deacetylation. HDACs are capable of introducing epigenetic modifications and such aberrations contribute to the onset and progression of several human diseases, thus making HDACs a popular therapeutic target. For identifying endogenous class I/II HDAC inhibitors a homogenous, luminogenic HDAC I/II cell based assay was used to measure the relative activity of class I and II HDACs from cells. Wild type HCT-116 cells were used to screen Tox21 compound libraries for identifying class I/II HDAC inhibitors.
Tox21 Assay Protocol Summary: HCT-116 cells were dispensed at 1,500 per well in 5uL of culture medium into white solid bottom 1536-well plates (Greiner Bio-One, Monroe, NC) using a Multidrop Combi (Thermo Scientific, Waltham, MA) dispenser. The assay plates were incubated at 37 C and 5% CO2 for an overnight, and then 23nL of compounds dissolved in DMSO and positive control were transferred using a Pintool station (Wako, San Diego, CA). The assay plates were incubated at 37C and 5% CO2 for 2hr. After compound treatment, 4uL of CellTiter-Glo reagent (Promega Corporation, Madison, WI) was added to each well of the assay plates using Flying Reagent Dispenser (FRD, Aurora Discovery, San Diego, CA) and incubated the assay plates at room temperature for 30min. The luminescence signal was quantified using a ViewLux plate reader (Perkin Elmer, Shelton, CT).
As to `C=CC(C)(CCC=C(C)C)OC(=O)/C=C/c1ccccc1` (stereo not given), the “activity change, negative = cytotoxicity” value is -11.4%.
Consider `CC[N+](CC)(CC)Cc1ccccc1`, for which the “activity change, negative = cytotoxicity” value is 2.86%.
`Cc1c(-c2ccc(O)cc2)n(Cc2ccc(OCCN3CCCCCC3)cc2)c2ccc(O)cc12`: the “activity change, negative = cytotoxicity” value was -1.83% [at 42.5 µM].
`C/C=C/C(=O)Oc1c(CCCCCC(C)C)cc([N+](=O)[O-])cc1[N+](=O)[O-]`: the “activity change, negative = cytotoxicity” value was 9.45%.
As to `O=S(=O)(O)c1cc(S(=O)(=O)O)c2ccc3c(S(=O)(=O)O)cc(S(=O)(=O)O)c4ccc1c2c43`, the activity change, negative = cytotoxicity is 1.04% [at 19 µM].
The same measure, in the same setting: to `CSc1ccc2c(c1)N(CCC1CCCCN1C)c1ccccc1S2` (stereo not given) belongs -0.427% [at 42.5 µM]; to `CCCCC(CC)COC(=O)c1ccc(O)cc1` (stereo not given), -24.7%; to `Cc1cc(C)c(C=O)c(C)c1`, 3.09%.
On the same count and under the same terms, the value for `O=C1Nc2ccc(Cl)cc2[C@@](C#CC2CC2)(C(F)(F)F)O1` was -11.2% [at 42.5 µM]; that for `CCOC(=O)[C@@](C)(N)Cc1ccc(O)c(O)c1` was -0.642% [at 42.5 µM].
Consider `CN(C)CCN1CCOCC1`, for which the “activity change, negative = cytotoxicity” value is 1.38%.
Turning to `CCCCCCCCCCCCOC(=O)c1cc(O)c(O)c(O)c1`, the “activity change, negative = cytotoxicity” value was -9.45%.
The same measure, in the same setting: the value for `CSc1c(Cl)c(Cl)c(Cl)c(Cl)c1Cl` was -3.75%; that for `c1cc2c3c(c1)ccc1cccc(c13)C2` was -2.67%; that for `C=CC(=C)CC/C=C(\C)CCC=C(C)C` was 3.69% [at 19 µM].
The same measure, in the same setting: to `CCCCCCCCCCOCC(O)CN` (stereo not given) belongs -2.62% [at 42.5 µM].
In the case of `COC(=O)C1=C(C)NC(C)=C(C(=O)OCCCN2CCC(c3ccccc3)(c3ccccc3)CC2)C1c1cccc([N+](=O)[O-])c1` (stereo not given), the “activity change, negative = cytotoxicity” value is 3.12% [at 42.5 µM].
For `CCCC(CC)CCCCCCCN` (stereo not given), the “activity change, negative = cytotoxicity” value is -12%.
`CCCCNc1c(C(=O)OCC)c(C)nc2c1cnn2CC`: the “activity change, negative = cytotoxicity” value is -11.2% [at 42.5 µM].
In the case of `Cn1cnc2ncnc(N)c21`, the “activity change, negative = cytotoxicity” value is 5.94% [at 42.5 µM].
Still for that read-out and setting: to `OCCN1CN(CCO)CN(CCO)C1` belongs -0.221%.
Take `CC1=C(/C=C/C(C)=C/C=C/C(C)=C\C=O)C(C)(C)CCC1`: the “activity change, negative = cytotoxicity” value was 7.68%.
As for `Cc1cncc(C)c1`, the “activity change, negative = cytotoxicity” value was -0.819%.
`OCCC(O)CO` (stereo not given): the “activity change, negative = cytotoxicity” value is -1.64%.
For `CCCOc1sc(C(=O)N2CCC(c3cc(CN)ccc3F)CC2)c(C)c1Br`, the Potency is 62.8 µM (active).
Take `CCOC(=O)CN`: the “activity change, negative = cytotoxicity” value was -1.61%.
Consider `C=CC(C)C#N` (stereo not given), for which the “activity change, negative = cytotoxicity” value was 0.513%.
On to `Cc1cc(=O)[nH]c(=O)[nH]1`, for which the “activity change, negative = cytotoxicity” value was -0.508%.
Consider `c1ccc(Sc2ccccc2)cc1`, for which the “activity change, negative = cytotoxicity” value is -1.94%.
On the same count and under the same terms, the value for `O=Cc1ccc(F)cc1` was 9.44%; that for `O=C1NC2CCCCN2C12CCN(CCCN1c3ccccc3CCc3ccc(Cl)cc31)CC2` (stereo not given) was 6.63% [at 42.5 µM].
Take `O=C1OC(=O)c2ccc3c4c(ccc1c24)C(=O)OC3=O`: the “activity change, negative = cytotoxicity” value is 4.39%.
Regarding `CCCC(C)CCC(C)=O` (stereo not given), the “activity change, negative = cytotoxicity” value was 1.92%.
Consider `CCC(C)c1cc([N+](=O)[O-])cc([N+](=O)[O-])c1OC(=O)OC(C)C` (stereo not given), for which the “activity change, negative = cytotoxicity” value was -10.6%.
`CNC(=O)c1cc(Oc2ccc(NC(=O)Nc3ccc(Cl)c(C(F)(F)F)c3)cc2)ccn1`: the “activity change, negative = cytotoxicity” value is 4.06% [at 42.5 µM].
As to `CC1CCCCN1CCCOC(=O)c1ccc(OC2CCCCC2)cc1` (stereo not given), the “activity change, negative = cytotoxicity” value is -3.65% [at 42.5 µM].
On to `CCOC(/C=C(\C)CCC=C(C)C)OCC`, for which the “activity change, negative = cytotoxicity” value is -0.165%.
The same measure, in the same setting: to `N[C@@H](CSSC[C@H](N)C(=O)O)C(=O)O` belongs 2.74% [at 0.349 µM].
In the case of `Cn1cccc1`, the “activity change, negative = cytotoxicity” value is -0.926%.
Turning to `CC1CNCC(C)O1` (stereo not given), the “activity change, negative = cytotoxicity” value was 3.38%.
